From PubChem BioAssay AID504690 (Sanford-Burnham Center for Chemical Genomics, 2011)
About 2,700 (0.77%) of roughly 350,000 compounds were called active. Many of the other results were omitted from the sample, so actives are more common in it than they were. Values without a mark were called inactive.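 The calls were made as follows: active = inhibition reaching at least a set limit at 20 µM in the primary screen (cut at about 59% in these data); inactive = the rest.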

Test system: glucose-6-phosphate dehydrogenase-6-phosphogluconolactonase (Plasmodium falciparum 3D7)
Experiment: PfG6PD enzyme inhibitors, primary screen, biochemical, fluorescence intensity, uHTS (AID 504690);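 also: 0% = DMSO wells with substrate and 100% = DMSO wells lacking glucose-6-phosphate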
Settings: PfGluPho enzyme, NADPH resazurin-diaphorase fluorescence; at 20 µM; hits give high values

Compound	inhibition
O=c1[nH]c(/C=C\c2cccc(C(F)(F)F)c2)nc(O)c1[N+](=O)[O-]	1.8%
COc1ccc(OC)c(/C=C/C(=O)c2ccc3c(c2)OCO3)c1	2.18%
CCc1ccc2oc(-c3ccc(N)cc3)nc2c1	16.4%
S=c1[nH]nc(-c2cc(-c3ccccc3)n[nH]2)n1/N=C/c1c2ccccc2cc2ccccc12	59.1% (active)
CCC(=O)N1CCC(C(N)=O)(N2CCCCC2)CC1	-1.08%
Cc1cc(C)c2[nH]c(=O)c(CN(Cc3ccccc3)C(=S)NCCCN(C)C)cc2c1	-9.85%
CSc1ccc(CCNC(=O)C2CCN(c3nnc(-n4cccc4)s3)CC2)cc1	-2.74%
CCOC(=O)Cc1ncccc1C(=O)Nc1ccc(OC(F)(F)F)cc1	-20.5%
CCCC[C@H]1COCCS(=O)(=O)N1Cc1cccc(Cl)c1	14%
O=C(COc1ccccc1)Nc1nonc1NC(=O)COc1ccccc1	71.2% (active)
CN1CCN(CCCCOc2ccccc2-c2ccccc2)CC1	5.8%
O=C(c1ccc(S(=O)(=O)N2CCCC2)cc1)N1CCN(c2ccccc2F)CC1	7.54%
O=C(N/N=C\c1cccnc1)c1cc(-c2ccccc2)nc2c(Cl)cccc12	8.75%
N/C(=N\OS(=O)(=O)c1cccc([N+](=O)[O-])c1)c1ccncc1	-9.59%
Cc1nc2ccc(NC(=O)c3cccc(S(=O)(=O)N4CCOCC4)c3)cc2s1	19.6%
O=[N+]([O-])c1ccc(COc2ccccc2CN2CCOCC2)cc1	36.1%
COc1cc(CNC2CCCC2)c(Br)cc1OCc1ccccc1	-14.8%
CCOC(=O)[C@@H]1[C@H]2COc3ccc(Br)cc3[C@H]2N2C(=O)N(c3ccc(Cl)cc3)C(=O)[C@@]12C	9.82%
CCOc1cccc(/C=N/N2C(=O)CSC2=S)c1O	60.8% (active)
O=C(Nc1c(Cl)cccc1Cl)C1CCC1	-12.1%
O=C(COC(=O)Cc1ccc(Cl)cc1Cl)NCc1ccco1	-17.6%
Cc1ccnc(SC2CC(=O)N(c3ccccc3)C2=O)n1 (stereo unspecified)	-11.7%
COc1ccccc1CNC(=O)COn1nnc2ccc(S(=O)(=O)N3CCOCC3)cc21	-5.31%
CC1=CC(C)(C)Nc2ccc(OC(=O)CN3C(=O)C4CCCCC4C3=O)cc21 (stereo unspecified)	70.6% (active)

Compound	inhibition
Clc1ccc2c(c1)C1=C(C(c3ccncc3)O2)C(c2ccc(Br)cc2)n2ncnc2N1 (stereo unspecified)	78.5% (active)
O=c1[nH]nc(Cc2ccccn2)c2ccccc12	1.12%
Cc1nc([N+](=O)[O-])nn1C12CC3CC(CC(Br)(C3)C1)C2	71% (active)
COC(=O)CCc1sc(Nc2ccc(Br)cc2)nc1-c1ccc(OC)cc1	64.3% (active)
COc1ccc(Cl)cc1NC(=O)CN(C)C(=O)c1cc2ccccc2cc1OC	11.4%
COc1c(O)ccc2c1CN1CCc3cc4c(cc3C1C2)OCO4 (stereo unspecified)	75.1% (active)
O=C(CSc1nnc(CN2CCCC2)n1-c1ccc(F)cc1)c1ccc2c(c1)OCO2	8.99%
Cc1ccc2oc(=O)ccc2c1	-9.67%
CCOC(=O)c1cnn2c(SC)ncnc12	5.86%
O=C1/C(=C\Nc2ccccc2)CCN1c1ncccn1	10.9%
CN(C)c1cccc(C(=O)N2CCC(n3nccc3NC(=O)C3CCOC3)CC2)c1 (stereo unspecified)	3.81%
O=C(CCC(=O)OCC(F)(F)C(F)F)NCc1ccccc1	1.98%
O=C(Cc1ccsc1)N1CCN(S(=O)(=O)c2cc(C(F)(F)F)cc(C(F)(F)F)c2)CC1	9.01%
CCc1nnc(NC(=O)CSc2nc3c(c(=O)n2-c2ccccc2OC)SCC3)s1	43%
Nc1ccc2nc3c(=O)[nH]c(=S)[nH]c3nc2c1	83.3% (active)
COc1ccc(Nc2ncnc3sc(C)cc23)cc1	4.18%
O=C(COC(=O)CN1C(=O)C2CCCCC2C1=O)Nc1ccc(F)c(F)c1F (stereo unspecified)	14.5%
O=C1CC(C(F)(F)C(F)(F)C(F)(F)C(F)(F)F)=Nc2ccccc2N1	6.19%
O=C(c1ncn2c1c(=O)[nH]c1ccccc12)N1CCc2ccccc2C1	8.24%
O=C(CSc1cccc2cccnc12)N/N=C/c1cccnc1	63.5% (active)
O=S(=O)(NCC1CCCO1)c1ccc2ccccc2c1 (stereo unspecified)	-2.51%
CCOC(=O)c1c(C)[nH]c(C)c1C(=O)CSc1nc(N)cc(N)n1	9.63%
CC(C)n1cnc2c(NCc3ccccc3)cc(OCC3CCN(C)CC3)cc21	65.4% (active)
Cc1cccc(C)c1NC(=O)C1CCCN1C(=O)OC(C)(C)C (stereo unspecified)	-0.36%

Compound	inhibition
C/C(=N/NC(=O)c1cc(Cl)ccc1O)C12CC3CC(CC(C3)C1)C2	50.1%
Cn1cnnc1SCC(=O)Nc1ccc(N2CCOCC2)cc1	7.84%
O=C(Nc1ncccc1O)c1ccc(C(=O)c2ccccc2)cc1	-5.63%
COc1ccc(S(=O)(=O)N2CCOCC2)cc1NC(=O)Cc1coc2cc(C)ccc12	-4.24%
CCc1nonc1NC(=O)c1oc2ccc(Cl)cc2c1C	-9.82%
COCCNC(=O)NC(=O)COC(=O)C1(c2ccc(Cl)cc2)CC1	8.76%
Cc1csc(=O)n1CC(=O)Nc1ccc(S(C)(=O)=O)cc1	1.5%
O=C(Oc1c(-c2ccco2)oc2ccccc2c1=O)c1cccnc1	-16.3%
O=C(COC(=O)c1ccc([N+](=O)[O-])o1)NC12CC3CC(CC(C3)C1)C2	23.2%
Cc1ccc(CSc2ccc(S(=O)(=O)N3CCCCC3)cn2)cc1	10.9%
COc1ccc(OCc2n[nH]c(=S)n2N)cc1	71.3% (active)
Fc1cccc(CSc2nnc3ccc(-c4ccncc4)nn23)c1	1.54%
COc1ccc(-c2cc(C)nc3nc(N)nn23)cc1	-2.23%
CCCCn1nc(C(=O)Nc2ccc(S(=O)(=O)Nc3ncccn3)cc2)c2ccccc2c1=O	-8.76%
Cc1ccc(Nc2nc(CSc3nnnn3-c3ccccc3)cc(=O)[nH]2)cc1	2.74%
O=C(Nc1ccc(OC(F)(F)F)cc1)c1ccc2c(c1)no[n+]2[O-]	69.8% (active)
CCOC(=O)CSc1nnc(NC(=O)c2cccc(S(=O)(=O)N3CCCC3)c2)s1	-21.8%
NC(=O)CSc1nnc(NC(=O)c2ccc(Br)o2)s1	21.1%
COc1ccc(NC(=O)COC(=O)CNC(=O)C2CCCCC2)cc1	-2.97%
CCC1=NN(C(=O)Cc2ccc([N+](=O)[O-])cc2)C(O)(c2ccc(Br)cc2)C1 (stereo unspecified)	-3.74%
CN(C(=O)c1cccc(NC(=O)Cc2cccc(NC(=O)C3CCCN(C(=O)C4CC4)C3)c2)c1)C1CCC1 (stereo unspecified)	13.5%
CCn1nc(NC(=O)c2ccco2)c2cc3ccc(C)cc3nc21	6.85%
CC(=O)N(C1=C(Cl)C(=O)c2ccccc2C1=O)c1ccc(C(=O)O)cc1	120% (active)
COc1ccc(CCn2c(NCCCN3CCOCC3)nc3c2c(=O)[nH]c(=O)n3C)cc1	5.12%

Compound	inhibition
Cc1ccc(Cc2c(-c3ccc(C)cc3)nc3c4ccccc4ccn23)cc1	31.4%
COC(=O)c1ccc(OCC(=O)NC(C)(C)C)cc1	3.26%
Cc1ccc(OCCOCCOc2ccc(Br)cc2/C=N\NC(=O)c2ccncc2)cc1	40.5%
Nc1cccc2c1C(=O)N(Cc1nnc(-c3ccccc3Br)o1)C2=O	-11.2%
O=C(COc1ccc([N+](=O)[O-])cc1Cl)Nc1ccc2[nH]c(=O)[nH]c2c1	13.1%
C=CCNC(=O)c1sc(SC)cc1-c1ccc(Cl)cc1	9.14%
O=c1c2c(nc3cc(-c4cccc(Cl)c4)[nH]n13)CCCC2	75% (active)
CC(C)C[C@@H](NC(=O)[C@H]1CCCN1C(=O)Cc1ccccc1)C(N)=O	-7.04%
CCc1cc(C(N)=O)c(NC(=O)c2ccc(OC)cc2)s1	63.8% (active)
COc1ccc(NC(=O)CN2C(=O)COc3ccc(S(=O)(=O)N4CCOCC4)cc32)c(OC)c1	-0.58%
O=C(CN1CCN(c2ccc(F)cc2)CC1)Nc1cccc(C(F)(F)F)c1	12.7%
O=C(CSc1nnc(SCc2ccc(Cl)cc2)s1)N/N=C/c1ccccc1Cl	75.1% (active)
CN(C)C(=O)N=NC(=O)N(C)C	62.4% (active)
Cn1c(-c2ccco2)nc2cc3ccccc3cc21	60.5% (active)
O=C(NC1CCc2ccccc21)C12CN(Cc3ccccc3)CC1C(c1cccc([N+](=O)[O-])c1)=NO2 (stereo unspecified)	3.16%
Cc1ccc(NC(=O)C2CCC(C(C)(C)C)CC2)cc1S(=O)(=O)N1CCOCC1 (stereo unspecified)	30.1%
CC1(C)CC(=O)c2cc(OCC(=O)NCC3CCCO3)ccc2O1 (stereo unspecified)	7.52%
N#Cc1c(N)sc2c1CCN(C(=O)OCc1ccccc1)C2	42.3%
O=C(c1[nH]ncc1-c1ccc(Cl)cc1)C1CO1 (stereo unspecified)	2.19%
CC(=O)Nc1ccc2c3c(ccc([N+](=O)[O-])c13)CC2	1.79%
CCOc1c2ccc(C(=O)NCc3ccc(OC(F)(F)F)cc3)cc2nn1C	1.65%
O=C1C=CC(=O)N1c1ccc(N2CCCCC2)cc1	59.2% (active)
CC(=O)N(C)c1ccc(NC(=O)Nc2cccc3ccccc23)cc1	-6.82%
Cc1cccc(C(=O)OC(C)C(=O)NC2CCCc3ccccc32)c1O (stereo unspecified)	-19.6%
